Results: ChEMBL document CHEMBL3433997, “St. Jude Leishmania screening dataset” (2016)

Assays:
Assay type in all cases: functional
[1] = biological target: Solute carrier family 2, facilitated glucose transporter member 1 (Homo sapiens) (UniProt P11166); assay: ST_JUDE_LEISH: Cytotoxicity at 2uM final concentration against transgenic Leishmania Mexicana promastigotes LmGLUT1 that are glucose transport deficient and complemented with the human glucose transporter GLUT1. Activity is measured by DNA content using SYBR green in vitro
Solute carrier family 2, facilitated glucose transporter member 1 (Homo sapiens), sequence (P11166 whole entry): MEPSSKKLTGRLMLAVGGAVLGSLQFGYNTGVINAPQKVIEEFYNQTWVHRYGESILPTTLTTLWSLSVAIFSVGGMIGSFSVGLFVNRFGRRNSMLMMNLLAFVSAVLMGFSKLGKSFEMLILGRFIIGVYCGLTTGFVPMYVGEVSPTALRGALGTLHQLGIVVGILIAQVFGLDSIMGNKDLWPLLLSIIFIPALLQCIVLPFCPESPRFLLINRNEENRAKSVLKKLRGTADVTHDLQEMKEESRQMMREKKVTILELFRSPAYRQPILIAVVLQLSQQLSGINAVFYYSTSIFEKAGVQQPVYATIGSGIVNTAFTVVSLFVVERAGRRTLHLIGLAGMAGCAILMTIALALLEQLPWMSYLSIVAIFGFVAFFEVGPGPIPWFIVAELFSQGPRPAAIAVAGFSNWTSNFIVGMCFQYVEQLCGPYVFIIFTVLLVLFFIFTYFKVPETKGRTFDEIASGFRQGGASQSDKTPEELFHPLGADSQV

[2] = biological target: Hexose transporter 1 (Plasmodium falciparum) (UniProt O97467); assay: ST_JUDE_LEISH: Cytotoxicity at 2uM final concentration against transgenic Leishmania Mexicana promastigotes LmPfHT that are glucose transport deficient and complemented with the Plasmodium falciparum hexose transporter. Activity is measured by DNA content using SYBR green in vitro
[3] = biological target: Glucose transporter (Leishmania mexicana) (UniProt O61059); assay: ST_JUDE_LEISH: Cytotoxicity at 2uM final concentration against transgenic Leishmania Mexicana promastigotes LmGT2 that are glucose transport deficient and complemented with the L. Mexicana glucose transporter 2. Activity is measured by DNA content using SYBR green in vitro

| Structure (SMILES) | inhibition [1] | inhibition [2] | inhibition [3] |
| --- | --- | --- | --- |
| O=C(/C=C/c1ccc(Cl)c(Cl)c1)NCCCCN1CCCN(C(=O)Nc2cc(Cl)cc(Cl)c2)CC1 | 0.48% | 0.76% | 0.06% |
| C=C(C)CSc1nc2c(c(=O)n1CCc1ccccc1)C1(CCCC1)Cc1ccccc1-2 | 5.95% | 5.36% | 5.02% |
| CC(C)(C)OC(=O)N[C@@H](CS(=O)(=O)CCNC(=N)COCc1ccccc1)C(=O)OC(C)(C)C | 7.09% | 6.29% | 5.74% |
| COc1ccccc1C1CC(c2ccc(C)cc2)=NN1C(=O)c1ccccc1 (stereo unspecified) | 8.25% | 8.06% | 5.66% |
| COc1cc(Cc2cnc(N)nc2N)cc(OCCCN2C(=O)c3ccccc3C2=O)c1OC | 4.68% | 5.99% | 6.69% |
| CCc1ccc(CN2CCC(CNC(=O)c3cc(-c4cccc(C(F)(F)F)c4)cs3)C2)cc1 (stereo unspecified) | -2.78% | -0.98% | -1.61% |
| CN1CCN(c2ccnc3ccc(NC(=O)Nc4cccc5c(-c6ccncc6)cccc45)cc23)CC1 | -0.27% | -0.42% | 0.32% |
| CC1CCN(Cc2c(O)ccc3c(O)c(-c4nc5ccccc5s4)c(=N)oc23)CC1 | 0.12% | 0.79% | -0.56% |
| CCOc1ccc(-c2nonc2NC(=O)c2ccccc2)cc1OCC | 4.72% | 2.09% | 3.26% |
| O=C(c1cccc(-c2cccc(-c3nc4cc(C(F)(F)F)ccc4[nH]3)c2)c1)N1CCCCC1CN1CCC(O)C1 (stereo unspecified) | -0.81% | -0.87% | -1.32% |
| CO/C(=C\C=C\c1cc2cc(Cl)c(Cl)cc2[nH]1)C(=O)NCCCN1CCC(c2ccccc2)CC1 | 2.73% | 5.04% | 1.33% |
| COc1cccc2c(Oc3ccccc3C)ccnc12 | -0.44% | -1.86% | 0.33% |
